This note sets out measurements from paper PMC5540273 (PLoS ONE, 2017).
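Also: KINOMEscan kinase panel screen.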

One assay has as its system CAMK1B. Particulars: concentration: 1 μM, replicates: in singlicate; n = 1.
In the case of `COc1cc2ncn(-c3cc(OCc4ccncc4Br)c(C(N)=O)s3)c2cc1OC` [GW854278], the “%Inh” value is on record as 0%.
On the same count and under the same terms, under `Cc1cc(Nc2nc(-c3cccc(C)n3)nc3ccccc23)ccn1` [GW872411] stands 0%; under `Cc1nnc(-c2ccc(C)c(-c3ccc(C(=O)O)cc3)c2)o1` [GW608005], 8%.
The same measure, in the same setting: under `COc1cc(Nc2ccnc3ccc(C(F)(F)F)cc23)cc(OC)c1OC` [GW577382] stands 38%; under `FC(F)(F)c1ccc(-c2ncn(CCCN3CCOCC3)c2-c2ccncc2)cc1` [SB-217780], 35%; under `Cl.c1ccc(Cn2cnc3cc(Nc4ncnc5ccccc45)ccc32)cc1` [GW272142], 31%.
Still for that read-out and setting: under `Cc1ccc(-c2ccc3c(ccc4sc5c(c43)NC[C@@H](C)N=C5N(C)C)n2)cn1` stands 0%; under `Cl.NS(=O)(=O)c1cccc(Nc2cc(-c3ccc(F)cc3)n[nH]2)c1` [GW824645], 0%; under `CCc1ccc(-c2ccc3c(c2)-c2nn(C)cc2S(=O)(=O)N3C)cc1`, 0%.
For `O=C(Nc1ccc2c(c1)OCO2)NC1CCN(c2ccnc(NCc3ccc(F)cc3)n2)CC1` [GSK1379859], the “%Inh” value came out at 0%.
For the compound `Cc1nc(N(C)[C@H]2CN(C(=O)CC#N)CC[C@H]2C)c2cc[nH]c2n1`, the “%Inh” value is recorded as 0%.
Still for that read-out and setting: the figure for `CCCC(=O)Nc1n[nH]c2ncc(-c3cccc4ccccc34)cc12` [SB-642057] is 7%; for `COC(=O)c1c(-c2ccccc2)c2cc(C)ccc2c(=O)n1Cc1ccccc1` it is 0%; for `Cc1ccc(Oc2ccc(Nc3ncnc4cc[nH]c34)cc2C)cn1` it is 0%.
Same read-out and setting: the figure for `COc1cc2ncn(-c3cc(OCCCc4ccccc4)c(C(N)=O)s3)c2cc1OC` [GSK205189] is 0%.
Same read-out and setting: the figure for `O=C1NC(=O)C(c2ccccc2)=C1Nc1cccc(O)c1` [SB-390534] is 0%; for `CN1C(=O)C(Nc2ccccc2)=C(c2ccccc2)C1=O` [SB-300079] it is 0%; for `COc1ccc(-n2cnc3c(N)ncnc32)cc1` [SKF-97236] it is 25%.
In the case of `COc1ccc(Nc2nccc(N3CCC(NS(=O)(=O)c4ccc(NC(C)=O)cc4)C3)n2)cc1` (stereo not drawn) [GSK1379729], the “%Inh” value amounted to 31%.
Still for that read-out and setting: under `Nc1ncnc2c1ncn2-c1cccc2ccccc12` [SKF-97184] stands 27%.
The same measure, in the same setting: under `Nc1nc(-c2ccccc2F)c(-c2ccnc3ccccc23)s1` [GW560459] stands 0%.
Same read-out and setting: under `CCc1nc(-c2cccc(C)c2)c(-c2ccncc2)s1` stands 9%; under `CCS(=O)c1ccc(-c2coc3ccc(-c4nnc(C)o4)cc23)cc1` (stereo not drawn), 5%.
Turning to `O=c1cc(N2CCOCC2)nc2n(Cc3ccc(F)c(Cl)c3)ccn12` [GSK2297099], the “%Inh” value amounted to 32%.
In the case of `COC(=O)c1c(-c2ccccc2)c2cc(Br)ccc2c(=O)n1Cc1ccc(NC(=O)CCC(=O)O)cc1`, the “%Inh” value is given as 38%.
On to `COc1cc2ncn(-c3cc(OCc4ccncc4)c(C(N)=O)s3)c2cc1OC` [GSK336313], for which the “%Inh” value was 24%.
Still for that read-out and setting: under `CCn1c(-c2nonc2N)nc2ccccc21` [SB-693162/GW549034] stands 8%; under `CCC(=O)c1c(-c2ccccc2)c2cc(Cl)ccc2c(=O)n1Cc1cc(S(C)(=O)=O)n(CC(N)=O)n1`, 0%.
On the same count and under the same terms, the figure for `O=C(Nc1n[nH]c2nc(-c3ccccc3)c(Cl)cc12)C1CC1` [SB-734909] is 0%; for `COc1cccc(-n2cnc3c(N)ncnc32)c1` [SKF-97416] it is 20%.
Still for that read-out and setting: under `CCS(=O)(=O)c1ccc(OC)c(Nc2ncc(-c3ccc(F)cc3)o2)c1.Cl` [GW591947] stands 0%.
Take `COc1cc(OC)cc(-c2cc3cnc(N)nc3nc2NC(=O)NC(C)(C)C)c1`: the “%Inh” value is listed as 0%.
Still for that read-out and setting: under `COc1cc2nccc(Nc3ccc(OCc4ccc(NC(C)=O)cc4)cc3)c2cc1OC.Cl` [GW440135] stands 31%.
Same read-out and setting: the figure for `O=C(Nc1n[nH]c2cc(-c3ccccc3F)ccc12)C1CC1` [SB-733371] is 0%.
Still for that read-out and setting: under `CN1C(=O)C(Nc2cc(Cl)c(O)c(Cl)c2)=C(c2ccc(Cl)cc2)C1=O` [SB-404321] stands 25%.
As to `C[C@@H]1CC[C@H](C(=O)NC2CCCCC2)CN1c1cc(-c2ccc3c(N)n[nH]c3c2)nc(N)n1` [GSK2291363], the “%Inh” value is on record as 2%.

The next assay deals with CAMK1D. Particulars: concentration: 1 μM, replicates: in singlicate; n = 1.
Regarding `COc1cc2ncn(-c3cc(OCc4ccncc4Br)c(C(N)=O)s3)c2cc1OC` [GW854278], the “%Inh” value was 0%.
The same measure, in the same setting: the figure for `Cc1cc(Nc2nc(-c3cccc(C)n3)nc3ccccc23)ccn1` [GW872411] is 0%; for `Cc1nnc(-c2ccc(C)c(-c3ccc(C(=O)O)cc3)c2)o1` [GW608005] it is 4%.
Take `COc1cc(Nc2ccnc3ccc(C(F)(F)F)cc23)cc(OC)c1OC` [GW577382]: the “%Inh” value was found to be 14%.
Still for that read-out and setting: the figure for `FC(F)(F)c1ccc(-c2ncn(CCCN3CCOCC3)c2-c2ccncc2)cc1` [SB-217780] is 23%; for `Cl.c1ccc(Cn2cnc3cc(Nc4ncnc5ccccc45)ccc32)cc1` [GW272142] it is 0%.
Take `Cc1ccc(-c2ccc3c(ccc4sc5c(c43)NC[C@@H](C)N=C5N(C)C)n2)cn1`: the “%Inh” value is listed as 0%.
On the same count and under the same terms, the figure for `Cl.NS(=O)(=O)c1cccc(Nc2cc(-c3ccc(F)cc3)n[nH]2)c1` [GW824645] is 0%; for `CCc1ccc(-c2ccc3c(c2)-c2nn(C)cc2S(=O)(=O)N3C)cc1` it is 5%; for `O=C(Nc1ccc2c(c1)OCO2)NC1CCN(c2ccnc(NCc3ccc(F)cc3)n2)CC1` [GSK1379859] it is 16%.
Still for that read-out and setting: the figure for `Cc1nc(N(C)[C@H]2CN(C(=O)CC#N)CC[C@H]2C)c2cc[nH]c2n1` is 15%; for `CCCC(=O)Nc1n[nH]c2ncc(-c3cccc4ccccc34)cc12` [SB-642057] it is 14%; for `COC(=O)c1c(-c2ccccc2)c2cc(C)ccc2c(=O)n1Cc1ccccc1` it is 19%.
On the same count and under the same terms, under `Cc1ccc(Oc2ccc(Nc3ncnc4cc[nH]c34)cc2C)cn1` stands 34%.
On to `COc1cc2ncn(-c3cc(OCCCc4ccccc4)c(C(N)=O)s3)c2cc1OC` [GSK205189], for which the “%Inh” value was determined as 16%.
Regarding `O=C1NC(=O)C(c2ccccc2)=C1Nc1cccc(O)c1` [SB-390534], the “%Inh” value was 0%.
The same measure, in the same setting: the figure for `CN1C(=O)C(Nc2ccccc2)=C(c2ccccc2)C1=O` [SB-300079] is 0%; for `COc1ccc(-n2cnc3c(N)ncnc32)cc1` [SKF-97236] it is 10%; for `COc1ccc(Nc2nccc(N3CCC(NS(=O)(=O)c4ccc(NC(C)=O)cc4)C3)n2)cc1` (stereo not drawn) [GSK1379729] it is 19%.
Regarding `Nc1ncnc2c1ncn2-c1cccc2ccccc12` [SKF-97184], the “%Inh” value came to 10%.
Same read-out and setting: the figure for `Nc1nc(-c2ccccc2F)c(-c2ccnc3ccccc23)s1` [GW560459] is 0%; for `CCc1nc(-c2cccc(C)c2)c(-c2ccncc2)s1` it is 23%; for `CCS(=O)c1ccc(-c2coc3ccc(-c4nnc(C)o4)cc23)cc1` (stereo not drawn) it is 23%.
On the same count and under the same terms, the figure for `O=c1cc(N2CCOCC2)nc2n(Cc3ccc(F)c(Cl)c3)ccn12` [GSK2297099] is 9%.
Turning to `COC(=O)c1c(-c2ccccc2)c2cc(Br)ccc2c(=O)n1Cc1ccc(NC(=O)CCC(=O)O)cc1`, the “%Inh” value came to 12%.
Same read-out and setting: the figure for `COc1cc2ncn(-c3cc(OCc4ccncc4)c(C(N)=O)s3)c2cc1OC` [GSK336313] is 25%; for `CCn1c(-c2nonc2N)nc2ccccc21` [SB-693162/GW549034] it is 20%.
On the same count and under the same terms, under `CCC(=O)c1c(-c2ccccc2)c2cc(Cl)ccc2c(=O)n1Cc1cc(S(C)(=O)=O)n(CC(N)=O)n1` stands 21%; under `O=C(Nc1n[nH]c2nc(-c3ccccc3)c(Cl)cc12)C1CC1` [SB-734909], 0%; under `COc1cccc(-n2cnc3c(N)ncnc32)c1` [SKF-97416], 11%.
Same read-out and setting: the figure for `CCS(=O)(=O)c1ccc(OC)c(Nc2ncc(-c3ccc(F)cc3)o2)c1.Cl` [GW591947] is 3%.
In the case of `COc1cc(OC)cc(-c2cc3cnc(N)nc3nc2NC(=O)NC(C)(C)C)c1`, the “%Inh” value is 0%.
With `COc1cc2nccc(Nc3ccc(OCc4ccc(NC(C)=O)cc4)cc3)c2cc1OC.Cl` [GW440135], the “%Inh” value stood at 8%.
The same measure, in the same setting: the figure for `O=C(Nc1n[nH]c2cc(-c3ccccc3F)ccc12)C1CC1` [SB-733371] is 0%; for `CN1C(=O)C(Nc2cc(Cl)c(O)c(Cl)c2)=C(c2ccc(Cl)cc2)C1=O` [SB-404321] it is 0%; for `C[C@@H]1CC[C@H](C(=O)NC2CCCCC2)CN1c1cc(-c2ccc3c(N)n[nH]c3c2)nc(N)n1` [GSK2291363] it is 29%.
